The values that follow come from PubChem BioAssay.

As a reminder, the inhibition is the drop in the measured response relative to a control, in per cent.

Values without a mark were called inactive. Unless noted, no stated cut-off is given here; in the data, active means inhibition above about 30%; inactive means the rest.

For assay [1], the target named is Nuclear receptor coactivator 3 (Homo sapiens) (UniProt Q9Y6Q9). Nature of the assay: NCOA3 GAL4-fusion reporter inhibition – cell-based, luminescence, quadruplicate, confirmation (AID 588792;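 active means mean inhibition over 43.08%, the solvent-only control mean plus 3 SD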;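 further: 0% = DMSO treated cells and 100% = gossypol at 36 µM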). Conditions: HEK293 GAL4-SRC3 luciferase reporter, at 3.6 µM, stronger effect = higher value. Background: In a reporter assay the amount or activity of a reporter protein is the signal.
Chain of Nuclear receptor coactivator 3 (Homo sapiens) (Q9Y6Q9 whole entry, looked up, the tested form may be a part): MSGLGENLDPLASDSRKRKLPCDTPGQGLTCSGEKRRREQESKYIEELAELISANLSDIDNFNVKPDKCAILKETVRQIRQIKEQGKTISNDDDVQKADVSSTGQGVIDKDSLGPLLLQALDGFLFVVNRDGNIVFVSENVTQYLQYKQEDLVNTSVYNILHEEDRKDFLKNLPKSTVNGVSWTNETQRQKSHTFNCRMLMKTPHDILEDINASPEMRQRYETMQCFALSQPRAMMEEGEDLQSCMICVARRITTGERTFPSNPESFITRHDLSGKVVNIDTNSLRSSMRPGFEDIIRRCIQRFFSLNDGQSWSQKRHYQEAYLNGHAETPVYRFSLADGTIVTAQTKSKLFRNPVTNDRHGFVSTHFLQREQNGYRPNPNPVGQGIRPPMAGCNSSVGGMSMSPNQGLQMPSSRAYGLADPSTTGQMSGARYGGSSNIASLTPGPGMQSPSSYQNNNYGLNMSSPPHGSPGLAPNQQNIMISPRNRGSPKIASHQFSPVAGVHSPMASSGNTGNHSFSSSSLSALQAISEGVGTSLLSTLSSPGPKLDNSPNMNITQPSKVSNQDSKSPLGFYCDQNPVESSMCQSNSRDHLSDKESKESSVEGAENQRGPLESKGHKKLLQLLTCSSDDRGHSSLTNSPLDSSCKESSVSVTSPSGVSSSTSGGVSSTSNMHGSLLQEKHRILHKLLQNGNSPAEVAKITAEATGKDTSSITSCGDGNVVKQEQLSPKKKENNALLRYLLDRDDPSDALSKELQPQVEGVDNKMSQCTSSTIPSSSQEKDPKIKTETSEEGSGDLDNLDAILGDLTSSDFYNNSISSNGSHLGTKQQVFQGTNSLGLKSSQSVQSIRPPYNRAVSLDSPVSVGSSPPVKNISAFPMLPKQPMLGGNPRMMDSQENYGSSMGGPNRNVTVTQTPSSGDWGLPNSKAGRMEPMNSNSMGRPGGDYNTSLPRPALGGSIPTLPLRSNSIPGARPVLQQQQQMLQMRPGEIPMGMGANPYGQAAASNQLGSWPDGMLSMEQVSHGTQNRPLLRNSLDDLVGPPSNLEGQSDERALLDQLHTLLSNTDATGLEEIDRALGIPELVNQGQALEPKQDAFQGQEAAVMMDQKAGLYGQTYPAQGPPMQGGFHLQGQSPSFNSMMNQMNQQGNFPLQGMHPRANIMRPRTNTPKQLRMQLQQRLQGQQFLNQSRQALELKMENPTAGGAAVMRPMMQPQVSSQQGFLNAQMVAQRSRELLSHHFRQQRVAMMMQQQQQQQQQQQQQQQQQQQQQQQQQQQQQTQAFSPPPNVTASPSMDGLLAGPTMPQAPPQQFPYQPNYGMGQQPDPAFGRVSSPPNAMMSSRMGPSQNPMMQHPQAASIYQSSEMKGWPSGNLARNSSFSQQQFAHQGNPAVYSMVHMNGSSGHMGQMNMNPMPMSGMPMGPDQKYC

The test system of assay [2] is transactivating tegument protein VP16 (Human herpesvirus 1), Gal4-VP16 luciferase reporter. The experiment in a line: repression of VP16-driven luciferase reporter – cell-based, luminescence, high throughput, counter-screen for SRC3 inhibitor project (AID 588794). Conditions: mammalian cells, at 3.6 µM, stronger effect = higher value.

Consider `COc1cc2[nH]c3c(Cl)ncnc3c2cc1OC`, for which the inhibition is 32.2% in assay [1] and 16.2% in assay [2].
For the molecule `COc1ccc(N2CC(C(=O)N/N=C/c3ccccc3)CC2=O)cc1` (stereo unspecified), the inhibition in assay [1] is 5.28%; in assay [2], -0.56%.
Turning to `OCC(O)C(O)C(O)C(O)C1NCCS1` (stereo unspecified), the values for the inhibition in assay [1] and in assay [2] were -6.42% and -4.51%, respectively.
